# Results filed as inconclusive are left out. Activity calls are given as the source filed them. Rule for the calls: active = hit-call score of the fitted dose curve at least 0.9, where 1 is the maximum; inconclusive = response in the unintended direction; inactive = score below 0.9.
# Columns and labels:
# [1] = molecular target: human Phosphodiesterase 4A1 (PDE4A1), PDE4A (gene 5141) (UniProt P27815); assay: NVS_ENZ_hPDE4A1: NovaScreen (NVS) Enzymatic Assay for human Phosphodiesterase 4A1 (PDE4A1) (AID 2283191)
# Procedure: (§1) NVS_ENZ_hPDE4A1 is a biochemical, single-readout assay that uses extracted gene-proteins in a cell-free assay. Measurements were taken 1 hour after chemical dosing in a 384-well plate.NVS_ENZ_hPDE4A1 is one of one assay component(s) measured or calculated from the NVS_ENZ_hPDE4A1 assay. It is designed to make measurements of enzyme activity, a form of enzyme reporter, as detected with fluorescence intensity signals by Fluorescence and electrophoretic mobility shift technology.Data from the assay component NVS_ENZ_hPDE4A1 was analyzed into 1 assay endpoint. This assay endpoint, NVS_ENZ_hPDE4A1, was analyzed in the positive analysis fitting direction relative to DMSO as the negative control and baseline of activity. Using a type of enzyme reporter, loss-of-signal activity can be used to understand changes in the enzymatic activity as they relate to the gene PDE4A. Furthermore, this assay endpoint can be referred to as a primary readout, because this assay has produced multiple assay endpoints where this one serves a enzymatic activity function. To generalize the intended target to other relatable targets, this assay endpoint is annotated to the esterase intended target family, where the subfamily is phosphodiesterase. […]
# [2] = molecular target: human Matrix Metalloproteinase-9 (MMP9), MMP9 (gene 4318) (UniProt P14780); assay: NVS_ENZ_hMMP9: NovaScreen (NVS) Enzymatic Assay for human Matrix Metalloproteinase-9 (MMP9) (AID 2283190);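 note: cell-free recombinant MMP9 protease activity read by fluorescent substrate signal; active means inhibition seen as loss of fluorescence signal versus DMSO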
# Outline: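 Inhibition was scored as loss of fluorescence signal against DMSO controls. The recombinant protease was exposed to chemicals for 1 hour before reading; initial testing used 25 uM in duplicate.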
# [3] = molecular target: human c-Jun N-terminal Kinases (JNK2), MAPK9 (gene 5601) (UniProt P45984); assay: NVS_ENZ_hJNK2: NovaScreen (NVS) Enzymatic Assay for human c-Jun N-terminal Kinases (JNK2) (AID 2283171)
# Outline: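 Cell-free recombinant human JNK2 activity assay; fluorescent substrate and product separated by electrophoretic mobility shift, read 1 h after dosing. Primary duplicate screen at 25 uM; actives run in concentration-response up to 50 uM, relative to DMSO.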
# [4] = molecular target: Mitogen-activated protein kinase 3 (Homo sapiens) (UniProt P27361); assay: NVS_ENZ_hMAPK3: NovaScreen (NVS) Enzymatic Assay for human Mitogen-Activated Protein Kinase 3 (MAPK 3) (AID 2283177)
# Procedure: as §1, with “NVS_ENZ_hMAPK3” for “NVS_ENZ_hPDE4A1”, “plate.NVS_ENZ_hMAPK3” for “plate.NVS_ENZ_hPDE4A1”, “NVS_ENZ_hMAPK3,” for “NVS_ENZ_hPDE4A1,”, “MAPK3.” for “PDE4A.”, “kinase” for “esterase”, “serine/threonine kinase.” for “phosphodiesterase.”
# [5] = molecular target: human MAP Kinase-Activated Protein Kinase 2 (MAPKAPK2), MAPKAPK2 (gene 9261) (UniProt P49137); assay: NVS_ENZ_hMAPKAPK2: NovaScreen (NVS) Enzymatic Assay for human MAP Kinase-Activated Protein Kinase 2 (MAPKAPK2) (AID 2283178)
# Outline: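 Cell-free recombinant human MAPKAPK2 activity measured by fluorescence with electrophoretic mobility shift separation of substrate and product, 1 hr after dosing. Loss of signal versus DMSO; primary screen at 25 uM, concentration-response up to 50 uM.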
# [6] = molecular target: human Matrix Metalloproteinase-3 (MMP3), MMP3 (gene 4314) (UniProt P08254); assay: NVS_ENZ_hMMP3: NovaScreen (NVS) Enzymatic Assay for human Matrix Metalloproteinase-3 (MMP3) (AID 2283185)
# Outline: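 Cell-free recombinant human MMP3 activity, fluorescence intensity read 1 h after dosing. Primary screen duplicate at 25 uM, actives retested in concentration series; loss of signal vs DMSO baseline.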
# [7] = molecular target: human Mitogen- and Stress-activated Protein Kinase-1 (Msk1), RPS6KA5 (gene 9252) (UniProt O75582); assay: NVS_ENZ_hMsk1: NovaScreen (NVS) Enzymatic Assay for human Mitogen- and Stress-activated Protein Kinase-1 (Msk1) (AID 2283187)
# Outline: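 Recombinant kinase with fluorescent substrate; product separated by electrophoretic mobility shift, read 1 h after dosing. Screened in duplicate at 25 uM; hits (e.g. ≥30% inhibition) tested in concentration–response up to 50 uM. DMSO baseline.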
# [8] = molecular target: human Janus Kinase 2 (Jak2), JAK2 (gene 3717) (UniProt O60674); assay: NVS_ENZ_hJak2: NovaScreen (NVS) Enzymatic Assay for human Janus Kinase 2 (Jak2) (AID 2283169)
# Outline: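 Cell-free recombinant human JAK2 enzyme activity assay, fluorescence/electrophoretic mobility shift read 1 h after dosing. Screened in duplicate at 25 uM, then concentration-response up to 50 uM; activity as signal loss relative to DMSO.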
# [9] = molecular target: human LYN Proto-Oncogene, Src family Tyrosine Kinase (LynA), LYN (gene 4067) (UniProt P07948); assay: NVS_ENZ_hLynA: NovaScreen (NVS) Enzymatic Assay for human LYN Proto-Oncogene, Src family Tyrosine Kinase (LynA) (AID 2283173)
# Outline: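 Recombinant kinase with fluorescent substrate; product separated from substrate by electrophoretic mobility shift and read 1 h after dosing. Duplicate screen at 25 uM, then concentration-response up to 50 uM; activity scored as signal loss against DMSO.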
# [10] = molecular target: Collagenase 3 (Homo sapiens) (UniProt P45452); assay: NVS_ENZ_hMMP13: NovaScreen (NVS) Enzymatic Assay for human Matrix Metalloproteinase-13 (MMP13) (AID 2283182)
# Outline: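 Recombinant MMP13 cleaving fluorescent substrate, cell-free, measured 1 h after dosing. Primary duplicate screen at 25 uM; actives tested in concentration-response up to 50 uM; loss of signal relative to DMSO.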
# human Matrix Metalloproteinase-9 (MMP9), MMP9 (gene 4318), sequence (P14780 whole entry, looked up): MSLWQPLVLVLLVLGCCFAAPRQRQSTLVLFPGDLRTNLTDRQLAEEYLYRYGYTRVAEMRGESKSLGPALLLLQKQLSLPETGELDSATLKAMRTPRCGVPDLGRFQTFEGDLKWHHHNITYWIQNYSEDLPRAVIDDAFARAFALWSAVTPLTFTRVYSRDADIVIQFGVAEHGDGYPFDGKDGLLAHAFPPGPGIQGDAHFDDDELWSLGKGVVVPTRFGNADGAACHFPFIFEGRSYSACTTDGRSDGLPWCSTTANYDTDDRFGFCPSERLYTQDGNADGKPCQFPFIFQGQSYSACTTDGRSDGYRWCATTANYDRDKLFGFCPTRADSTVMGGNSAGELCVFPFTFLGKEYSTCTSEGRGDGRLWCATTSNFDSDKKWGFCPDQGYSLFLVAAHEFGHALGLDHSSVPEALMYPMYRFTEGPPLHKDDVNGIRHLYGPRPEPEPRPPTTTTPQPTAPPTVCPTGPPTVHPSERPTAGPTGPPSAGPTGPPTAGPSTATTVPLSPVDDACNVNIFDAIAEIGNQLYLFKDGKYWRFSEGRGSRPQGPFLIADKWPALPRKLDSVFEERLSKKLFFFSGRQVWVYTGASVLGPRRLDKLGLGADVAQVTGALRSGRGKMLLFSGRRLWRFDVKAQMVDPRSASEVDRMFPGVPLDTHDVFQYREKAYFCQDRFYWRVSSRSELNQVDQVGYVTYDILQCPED
# human c-Jun N-terminal Kinases (JNK2), MAPK9 (gene 5601), sequence (P45984 whole entry, looked up): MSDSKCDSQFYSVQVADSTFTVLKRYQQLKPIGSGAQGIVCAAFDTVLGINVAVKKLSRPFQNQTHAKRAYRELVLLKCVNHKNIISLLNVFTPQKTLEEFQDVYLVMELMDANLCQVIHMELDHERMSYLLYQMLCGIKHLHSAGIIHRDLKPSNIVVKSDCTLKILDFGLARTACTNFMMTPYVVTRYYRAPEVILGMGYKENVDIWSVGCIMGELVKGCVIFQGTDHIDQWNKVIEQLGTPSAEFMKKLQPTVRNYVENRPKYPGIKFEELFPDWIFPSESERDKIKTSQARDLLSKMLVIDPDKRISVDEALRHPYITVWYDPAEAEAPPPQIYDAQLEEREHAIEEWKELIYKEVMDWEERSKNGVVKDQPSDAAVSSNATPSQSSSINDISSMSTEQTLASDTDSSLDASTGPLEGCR
# Mitogen-activated protein kinase 3 (Homo sapiens), sequence (P27361 whole entry, looked up): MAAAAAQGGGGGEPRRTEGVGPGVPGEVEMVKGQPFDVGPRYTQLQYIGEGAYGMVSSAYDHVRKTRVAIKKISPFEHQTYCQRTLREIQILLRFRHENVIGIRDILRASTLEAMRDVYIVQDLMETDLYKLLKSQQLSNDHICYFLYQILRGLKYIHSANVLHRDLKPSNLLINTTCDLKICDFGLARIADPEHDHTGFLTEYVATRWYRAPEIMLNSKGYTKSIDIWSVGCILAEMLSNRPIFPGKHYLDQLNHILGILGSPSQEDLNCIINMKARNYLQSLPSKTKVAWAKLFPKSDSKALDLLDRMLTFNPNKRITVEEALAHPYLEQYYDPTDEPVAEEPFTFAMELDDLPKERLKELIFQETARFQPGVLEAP
# human Phosphodiesterase 4A1 (PDE4A1), PDE4A (gene 5141), sequence (P27815 whole entry, looked up): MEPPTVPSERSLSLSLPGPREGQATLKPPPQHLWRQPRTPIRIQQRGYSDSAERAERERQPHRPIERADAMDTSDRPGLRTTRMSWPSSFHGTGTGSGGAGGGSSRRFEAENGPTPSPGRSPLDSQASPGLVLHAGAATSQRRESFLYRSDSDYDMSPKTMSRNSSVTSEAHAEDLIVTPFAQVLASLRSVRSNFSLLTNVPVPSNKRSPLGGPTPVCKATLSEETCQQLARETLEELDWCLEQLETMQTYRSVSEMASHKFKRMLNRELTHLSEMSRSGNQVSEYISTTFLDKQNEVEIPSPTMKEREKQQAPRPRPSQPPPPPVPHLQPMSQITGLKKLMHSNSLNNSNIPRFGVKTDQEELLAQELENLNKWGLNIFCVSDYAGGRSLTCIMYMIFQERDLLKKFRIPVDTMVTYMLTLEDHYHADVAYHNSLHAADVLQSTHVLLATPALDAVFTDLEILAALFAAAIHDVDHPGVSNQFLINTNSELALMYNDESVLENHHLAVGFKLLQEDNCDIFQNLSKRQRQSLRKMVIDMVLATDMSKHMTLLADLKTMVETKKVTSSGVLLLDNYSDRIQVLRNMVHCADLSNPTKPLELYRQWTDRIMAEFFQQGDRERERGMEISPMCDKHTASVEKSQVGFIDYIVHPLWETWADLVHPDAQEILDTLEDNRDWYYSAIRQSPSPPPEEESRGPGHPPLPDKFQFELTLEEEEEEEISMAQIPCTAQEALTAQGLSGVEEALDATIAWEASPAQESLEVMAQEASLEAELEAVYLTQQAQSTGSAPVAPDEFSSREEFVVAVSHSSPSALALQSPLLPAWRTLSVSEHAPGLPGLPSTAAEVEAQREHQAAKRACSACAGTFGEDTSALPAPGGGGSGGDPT
# human Janus Kinase 2 (Jak2), JAK2 (gene 3717), sequence (O60674 whole entry, looked up): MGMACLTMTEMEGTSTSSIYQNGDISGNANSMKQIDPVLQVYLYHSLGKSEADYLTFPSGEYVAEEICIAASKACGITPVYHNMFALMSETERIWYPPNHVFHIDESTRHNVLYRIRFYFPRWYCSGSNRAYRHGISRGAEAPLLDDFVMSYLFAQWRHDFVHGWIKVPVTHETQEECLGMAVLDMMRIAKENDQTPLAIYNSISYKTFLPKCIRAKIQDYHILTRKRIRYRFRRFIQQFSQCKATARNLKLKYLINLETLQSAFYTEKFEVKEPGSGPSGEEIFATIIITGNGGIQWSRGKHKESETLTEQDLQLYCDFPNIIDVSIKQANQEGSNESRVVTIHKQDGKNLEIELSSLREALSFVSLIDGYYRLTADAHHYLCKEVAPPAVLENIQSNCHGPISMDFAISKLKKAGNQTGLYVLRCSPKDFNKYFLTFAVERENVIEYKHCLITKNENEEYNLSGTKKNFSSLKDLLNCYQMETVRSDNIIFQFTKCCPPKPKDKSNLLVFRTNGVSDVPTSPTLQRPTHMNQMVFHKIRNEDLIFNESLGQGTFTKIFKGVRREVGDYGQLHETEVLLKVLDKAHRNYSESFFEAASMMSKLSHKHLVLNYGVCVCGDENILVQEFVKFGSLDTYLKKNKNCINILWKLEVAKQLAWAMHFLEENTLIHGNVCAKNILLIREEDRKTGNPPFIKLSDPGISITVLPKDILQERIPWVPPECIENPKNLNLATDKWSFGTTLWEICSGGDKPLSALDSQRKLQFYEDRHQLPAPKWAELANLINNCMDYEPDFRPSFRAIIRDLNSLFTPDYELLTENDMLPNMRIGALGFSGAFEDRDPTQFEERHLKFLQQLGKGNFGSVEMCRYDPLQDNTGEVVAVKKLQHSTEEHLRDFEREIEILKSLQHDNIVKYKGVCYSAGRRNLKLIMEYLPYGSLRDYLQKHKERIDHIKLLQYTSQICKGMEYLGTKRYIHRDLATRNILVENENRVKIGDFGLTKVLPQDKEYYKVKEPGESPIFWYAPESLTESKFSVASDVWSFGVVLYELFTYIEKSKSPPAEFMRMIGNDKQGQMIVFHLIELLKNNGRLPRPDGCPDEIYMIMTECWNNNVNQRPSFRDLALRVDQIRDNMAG
# human MAP Kinase-Activated Protein Kinase 2 (MAPKAPK2), MAPKAPK2 (gene 9261), sequence (P49137 whole entry, looked up): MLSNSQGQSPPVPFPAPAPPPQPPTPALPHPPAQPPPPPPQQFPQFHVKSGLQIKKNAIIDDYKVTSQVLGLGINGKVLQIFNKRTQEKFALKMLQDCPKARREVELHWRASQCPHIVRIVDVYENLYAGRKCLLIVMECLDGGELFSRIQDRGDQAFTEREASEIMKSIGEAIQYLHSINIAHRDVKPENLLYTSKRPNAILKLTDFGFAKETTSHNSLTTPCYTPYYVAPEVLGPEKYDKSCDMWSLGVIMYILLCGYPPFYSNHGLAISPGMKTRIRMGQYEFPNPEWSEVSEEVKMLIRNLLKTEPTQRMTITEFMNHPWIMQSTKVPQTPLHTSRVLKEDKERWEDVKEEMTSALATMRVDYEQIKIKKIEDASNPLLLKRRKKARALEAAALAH
# human Mitogen- and Stress-activated Protein Kinase-1 (Msk1), RPS6KA5 (gene 9252), sequence (O75582 whole entry, looked up): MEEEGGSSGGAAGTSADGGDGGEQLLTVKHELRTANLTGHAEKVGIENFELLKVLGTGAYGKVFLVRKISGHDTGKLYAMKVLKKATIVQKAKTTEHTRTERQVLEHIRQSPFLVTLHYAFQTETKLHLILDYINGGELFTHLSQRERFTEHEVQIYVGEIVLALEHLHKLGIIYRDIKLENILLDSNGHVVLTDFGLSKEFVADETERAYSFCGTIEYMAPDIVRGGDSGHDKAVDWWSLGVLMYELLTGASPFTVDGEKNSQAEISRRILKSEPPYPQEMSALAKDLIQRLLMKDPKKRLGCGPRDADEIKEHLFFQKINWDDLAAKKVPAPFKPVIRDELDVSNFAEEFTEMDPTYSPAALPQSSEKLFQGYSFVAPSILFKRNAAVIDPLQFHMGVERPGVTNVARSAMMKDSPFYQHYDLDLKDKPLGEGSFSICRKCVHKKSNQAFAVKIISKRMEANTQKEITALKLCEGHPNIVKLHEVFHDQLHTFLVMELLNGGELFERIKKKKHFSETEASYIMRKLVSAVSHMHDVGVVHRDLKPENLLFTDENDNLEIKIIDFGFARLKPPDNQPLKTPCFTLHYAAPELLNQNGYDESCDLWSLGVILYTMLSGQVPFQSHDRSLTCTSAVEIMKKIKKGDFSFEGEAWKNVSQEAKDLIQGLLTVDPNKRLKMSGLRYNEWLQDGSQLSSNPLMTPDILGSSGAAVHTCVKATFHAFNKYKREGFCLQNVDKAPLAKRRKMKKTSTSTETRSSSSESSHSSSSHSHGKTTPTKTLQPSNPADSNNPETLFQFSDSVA
smiles,measurement,setting,value
CS(=O)(=O)c1ccc([C@@H](CC2CCCC2)C(=O)Nc2cnccn2)cc1Cl,outcome,[1],inactive
CCCCCCCCCCCCCCCCCC[N+](C)(C)Cc1ccccc1,outcome,[2],inactive
CCCCCCCCCCCCOS(=O)(=O)O,AC50,[3],37.5 µM (active)
same,AC50,[4],18.1 µM (active)
same,outcome,[5],inactive
same,AC50,[6],36.7 µM (active)
same,AC50,[7],43 µM (active)
same,AC50,[1],11.8 µM (active)
Cc1[nH]nc2c1N=C(c1ccccc1Cl)c1cc([N+](=O)[O-])ccc1N2,AC50,[8],0.00328 µM (active)
same,AC50,[3],35.8 µM (active)
same,AC50,[9],25 µM (active)
same,AC50,[4],25 µM (active)
same,AC50,[10],16.2 µM (active)
CCOC(C)=O,AC50,[2],4.98 µM (active)
CCCCCCCCCCCCCCC,outcome,[10],inactive
CCCCC(CC)C(=O)O (stereo unspecified),outcome,[2],inactive

# Reference: PubChem BioAssay (EPA / NIEHS)
